Hit rate of the full screen: of about 220,000 compounds, about 910 (0.41%) were called active. Many of the other results were omitted from the sample, so actives are more common in it than they were. Results with a measured potency or affinity are listed apart. Unmarked numbers belong to inactive results.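 The calls were made as follows: active = primary inhibition above the hit cutoff, then over 50% inhibition at one or more dose response concentrations (cut at about 23% in these data, passing the limit was not always enough); inconclusive = conflicting primary data, or primary hits not chosen for dose response; inactive = low primary inhibition, or under 50% at every dose.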

Inhibition data for 95 compounds are collected here from PubChem BioAssay AID1445 (SRMLSC, 2008).

The target in this assay is Aminopeptidase N (Plasmodium falciparum (isolate 3D7)) (UniProt O96935). Nature of the assay: P. falciparum M1AAP inhibitors, biochemical, fluorogenic H-Leu-NHMec substrate, 1536-well (AID 1445).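 Also: plate controls were DMSO full reaction for no effect and no enzyme background for full effect.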 The settings on record: recombinant M1AAP, H-Leu-NHMec fluorogenic kinetic assay; at 30 µM, hits give high values unless noted.
Aminopeptidase N (Plasmodium falciparum (isolate 3D7)), sequence (O96935 whole entry, looked up): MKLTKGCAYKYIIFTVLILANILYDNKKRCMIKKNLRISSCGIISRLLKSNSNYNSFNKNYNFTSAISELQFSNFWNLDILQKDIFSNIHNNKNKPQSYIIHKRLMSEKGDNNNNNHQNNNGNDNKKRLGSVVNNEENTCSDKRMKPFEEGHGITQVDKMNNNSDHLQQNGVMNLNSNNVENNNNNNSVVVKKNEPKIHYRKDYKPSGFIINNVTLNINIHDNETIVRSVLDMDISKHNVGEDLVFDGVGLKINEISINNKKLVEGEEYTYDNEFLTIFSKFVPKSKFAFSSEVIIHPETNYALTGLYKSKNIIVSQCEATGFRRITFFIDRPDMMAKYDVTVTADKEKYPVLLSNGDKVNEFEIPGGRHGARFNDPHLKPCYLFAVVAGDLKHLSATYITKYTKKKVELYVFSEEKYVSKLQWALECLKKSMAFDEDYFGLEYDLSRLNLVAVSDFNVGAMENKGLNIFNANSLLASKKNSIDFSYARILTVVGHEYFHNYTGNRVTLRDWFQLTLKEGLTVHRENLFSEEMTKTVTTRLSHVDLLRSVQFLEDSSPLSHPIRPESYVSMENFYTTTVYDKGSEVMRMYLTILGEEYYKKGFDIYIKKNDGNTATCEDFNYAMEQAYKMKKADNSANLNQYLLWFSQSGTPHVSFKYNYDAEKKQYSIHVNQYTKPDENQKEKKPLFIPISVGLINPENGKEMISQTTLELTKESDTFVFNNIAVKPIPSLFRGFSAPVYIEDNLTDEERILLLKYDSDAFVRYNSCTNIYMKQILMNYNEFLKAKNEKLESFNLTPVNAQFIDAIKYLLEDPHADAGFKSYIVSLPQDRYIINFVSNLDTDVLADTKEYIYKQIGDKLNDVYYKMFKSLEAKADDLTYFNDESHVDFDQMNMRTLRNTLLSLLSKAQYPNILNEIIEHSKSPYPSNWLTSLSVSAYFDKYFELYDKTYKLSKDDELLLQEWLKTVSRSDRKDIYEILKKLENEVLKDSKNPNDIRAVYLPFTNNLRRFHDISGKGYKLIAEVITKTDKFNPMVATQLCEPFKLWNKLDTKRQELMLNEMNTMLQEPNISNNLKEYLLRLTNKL
By inhibition is commonly meant the drop in the measured response relative to a control, in per cent. On to `CNC(=O)C1CC(=O)N(Cc2ccc3c(c2)OCO3)C(=Nc2ccc(F)cc2)S1` (stereo not given), for which the inhibition was -5.29%.

As to `CCNC(=O)C1CC(=O)N(Cc2ccc3c(c2)OCO3)C(=Nc2ccc(F)cc2)S1` (stereo not given), the inhibition was 27% (active).

Take `CCNC(=O)C1CC(=O)N(Cc2ccc3c(c2)OCO3)C(=Nc2ccc(OCC)cc2)S1` (stereo not given): the inhibition was -1.35%.

For the compound `COc1ccc(NC(=S)N2CCN(c3ncccn3)CC2)cc1`, the inhibition was 4.34%.

With `CC1=CC(c2ccccc2)n2nnnc2N1` (stereo not given), the inhibition is -5.78%.

Consider `c1ccc2c(c1)nc(N1CCOCC1)c1nncn12`, for which the inhibition was 4.1%.

With `c1cnc(N2CCN(c3nc4ccccc4n4cnnc34)CC2)nc1`, the inhibition was 24.4% (active).

In the case of `c1ccc(N2CCN(c3nc4ccccc4n4cnnc34)CC2)cc1`, the inhibition is 14.5%.

Turning to `Cc1cc(C)n(Cc2nc3ccccc3n2C)n1`, the inhibition was -3.79%.

As for `CC(C)(C)[C@H]1C=C(C(=O)NC2CC2)O[C@@H](OCc2ccc(CO)cc2)C1`, the inhibition is 1.09%.

For `O=C(NC1CCCCC1)c1sc(=S)n2c1[nH]c(=O)c1ccccc12`, the inhibition is 0.76%.

For `O=C(NCc1ccccc1)c1sc(=S)n2c1[nH]c(=O)c1ccccc12`, the inhibition is 18.5%.

Take `NC(=O)c1sc(=S)n2c1[nH]c(=O)c1sccc12`: the inhibition is 17.2%.

As to `CCCCCNC(=O)c1ccc2c(=O)n(CC3CCCO3)c(=O)[nH]c2c1` (stereo not given), the inhibition was 4.6%.

Consider `CC(=O)NNC(=O)c1sc(=S)n(C)c1C`, for which the inhibition was 0.62%.

Consider `CCCCCNC(=O)c1ccc2c(=O)n(CC3CCCO3)c(=S)[nH]c2c1` (stereo not given), for which the inhibition is 5.58%.

For the compound `Cc1ccc(CNC(=O)c2ccc3c(=O)[nH]c4c(C(=O)NCC5CCCO5)sc(=S)n4c3c2)cc1` (stereo not given), the inhibition is 23%.

Turning to `O=C(NCC1CCCO1)c1sc(=S)n2c1[nH]c(=O)c1ccc(C(=O)N3CCCCC3)cc12` (stereo not given), the inhibition was 20.2%.

`O=C1NC(c2ccccc2)=C(c2ccccc2)C1=O`: the inhibition is 18.7%.

Take `Cc1ccc(-c2ccc(C3C(C#N)=C(N)Oc4n[nH]c(C)c43)o2)cc1` (stereo not given): the inhibition is 12.9%.

As for `O=C(CCC(=O)Nc1ccccc1)N/N=C/C=C/c1ccccc1`, the inhibition is 7.53%.

With `COc1cc(/C=C2\OC(=O)c3c(OC)cccc32)ccc1O`, the inhibition was 18.4%.

For the compound `Cc1ccc(-c2ccc(/C=N\NC(=O)c3cc4c(ccc5ccccc54)o3)o2)cc1[N+](=O)[O-]`, the inhibition was 2.34%.

As to `O=S(=O)(Nc1cc(Sc2ncn[nH]2)c(O)c2ccccc12)c1ccccc1`, the inhibition is 13.5%.

Regarding `Cc1occc1-c1nnc(SCC(=O)Nc2ccccc2)n1CCc1ccccc1`, the inhibition is 0.44%.

Turning to `N#CC(=NCc1cccnc1)C1=C(O)c2ccccc2C1=O`, the inhibition is -2.18%.

For the compound `Cc1ccccc1Cn1ccc(NC(=O)c2onc(C)c2Cl)n1`, the inhibition was 2.73%.

`CCCc1ccc(-c2cc(NC(=O)CSc3n[nH]c(N)n3)n(-c3ccccc3)n2)cc1`: the inhibition was -9.14%.

In the case of `O=C(/C=C/c1ccc(-c2ccccc2)o1)c1ccccc1`, the inhibition is 4.34%.

Regarding `O=C(NCCCn1ccnc1)/C(=C\c1cccs1)NC(=O)c1ccco1`, the inhibition is 2.24%.

Consider `COc1ccc(NC(=O)Cn2nnc(C(=O)NCCc3ccc(OC)c(OC)c3)c2N)c(OC)c1`, for which the inhibition is 0.32%.

In the case of `CC1C(c2ccccc2)N(C)C(c2ccccc2)CC1(O)c1ccccc1` (stereo not given), the inhibition was 16.7%.

`COc1cc(/C=N/NC(=O)C2c3ccccc3Oc3ccccc32)ccc1O`: the inhibition was 3.49%.

Take `O=C(O)c1cccc2[nH]c(C(F)(F)F)nc12`: the inhibition is 9.3%.

For `O=C(Nc1ccc(OCC(F)(F)C(F)F)cc1)c1ccncc1`, the inhibition was 3.56%.

`COCCn1c(=NC(C)=O)sc2cc([N+](=O)[O-])ccc21`: the inhibition was 1.15%.

In the case of `NS(=O)(=O)c1cccc(NC(=O)COC(=O)CC2CC3CCC2C3)c1` (stereo not given), the inhibition was -2.75%.

Turning to `Nc1nonc1-c1nc2ccccc2n1CC(=O)O`, the inhibition is 11.2%.

For the compound `Cn1c(=O)n(-c2cccc(Cl)c2)c(=O)n1C`, the inhibition is 4.63%.

`C/C(Cl)=C\Cn1c(O)c(N=O)c2ccccc21`: the inhibition is -2.4%.

`CCOc1ccc(/C=C2\SC(=S)N(CCC(=O)O)C2=O)cc1`: the inhibition was 1.74%.

In the case of `COc1ccccc1-n1c(C)cc(/C=C2/C(=N)N3C(=NC2=O)SN=C3S(C)(=O)=O)c1C`, the inhibition is 17.9%.

Turning to `O=C(O)c1ccc(-c2nc3ccccc3s2)o1`, the inhibition was -2.11%.

With `CC(C)CSC1=NSC2=NC(=O)/C(=C\c3ccccc3)C(=N)N12`, the inhibition was -10%.

Take `O=C(NN1C(=O)c2ccccc2NC1c1ccco1)c1ccc(Br)cc1` (stereo not given): the inhibition is 5.55%.

With `O=C(O)c1ccc(N/N=C/c2ccc(-c3cccc(Cl)c3)o2)cc1`, the inhibition is 13.1%.

For the compound `O=C(O)c1cc(-c2ccc(/C=N/Nc3ccc(Cl)cc3)o2)ccc1Cl`, the inhibition was 16.9%.

Regarding `COc1ccc(C(=O)/C=C/Nc2cccc(O)c2)cc1`, the inhibition is -6.48%.

As to `COc1ccc(-c2cc(C#N)nc(Oc3ccc(Cl)cc3)n2)cc1`, the inhibition is 6.45%.

As to `O=C(Nc1ccccc1)N1CCn2c1nc1ccccc12`, the inhibition is 3.81%.

With `COc1ccc(Oc2cc(C)c3cccc(C)c3n2)cc1`, the inhibition was -2.89%.

With `NS(=O)(=O)c1ccc(CCNC(=O)COC(=O)CCc2ccccc2)cc1`, the inhibition was -2%.

Take `CC(C)CN1C(=O)/C(=C/c2c(N3CCc4ccccc4C3)nc3ccccn3c2=O)SC1=S`: the inhibition was 2.88%.

Regarding `Cc1cc2oc(=O)cc(CN3CCC(C)CC3)c2cc1Cl`, the inhibition was 0.59%.

As for `c1ccc(N2N=C(c3cccs3)CC2c2ccco2)cc1` (stereo not given), the inhibition is 18.2%.

Turning to `CC(C)c1ccc2oc(-c3ccc(N)cc3)nc2c1`, the inhibition is 4.91%.

Regarding `Fc1cccc(Nc2nc(Cl)nc(Cl)n2)c1`, the inhibition is 8.99%.

For `CC(=O)N1C(=O)/C(=C2\SC(=S)N(c3c(C)n(C)n(-c4ccccc4)c3=O)C2=O)c2ccccc21`, the inhibition is 9.72%.

With `O=C(NC(Cc1c[nH]c2ccccc12)C(=O)O)c1ccco1` (stereo not given), the inhibition is 27.5% (active).

As to `CC(CCc1ccco1)NC(=O)Cn1ncc2c1-c1ccccc1OC2` (stereo not given), the inhibition was 12.1%.

With `CC1CCCCC1NC(=O)C(=O)NCC1CCCO1` (stereo not given), the inhibition is 0.74%.

Take `O=C(Cn1cc(C(F)(F)F)ccc1=O)N1CCN(S(=O)(=O)c2ccc(Cl)cc2)CC1`: the inhibition was 0.58%.

Regarding `O=C(Nc1ccccc1)c1ccc2nc(-c3ccco3)c(-c3ccco3)nc2c1`, the inhibition was 13.6%.

Regarding `CN(C)CCCNC(=O)c1cc(C(=O)C2CCCCC2)c[nH]1`, the inhibition was 3.52%.

As to `CCC(CC)c1nnc(NC(=O)c2ccc3ccccc3n2)s1`, the inhibition was 44%.

Take `CCN(CC)CCN(C(=O)c1ccc(S(=O)(=O)N2CCCCC2)cc1)c1nc2cc3c(cc2s1)OCO3`: the inhibition is -2.92%.

Regarding `O=C(CNC(=O)c1ccccc1)N/N=C/c1cn[nH]c1-c1ccccc1`, the inhibition was 4.33%.

For the compound `COc1cccc(NC(=O)Cc2nnc(SCCOc3ccccc3)n2C)c1`, the inhibition was 8.03%.

With `Nc1ccc2c(c1)nc(Cc1ccccc1)n2CCO`, the inhibition was 9.11%.

On to `CN(CCc1ccccn1)C(=O)Nc1ccc(C(C)(C)C)cc1`, for which the inhibition is 2.28%.

For the compound `Cc1noc(NS(=O)(=O)c2ccc(NC(=O)CSc3ncccn3)cc2)c1C`, the inhibition is 1.83%.

On to `Cc1ccccc1OCC(=O)Nc1ccc2oc(=O)ccc2c1`, for which the inhibition was 16.6%.

For the compound `O=C(O)c1ccccc1-c1ccc(/C=C/c2cc(C(F)(F)F)[nH]c(=O)n2)o1`, the inhibition was 15.6%.

Regarding `O=c1c(=Nc2ccccc2O)c(=O)c2ccccc12`, the inhibition is -8.18%.

As for `Cc1ccc(/C=C2\SC(=S)N(C(Cc3ccccc3)C(=O)O)C2=O)cc1` (stereo not given), the inhibition was 14.4%.

As for `Nc1nnc(CC(=O)N/N=C/c2ccc([N+](=O)[O-])cc2)s1`, the inhibition was 9.02%.

On to `CC1=C(C(=O)Nc2ccccn2)C(c2ccc(N(C)C)cc2)n2ncnc2N1` (stereo not given), for which the inhibition is -4.41%.

Turning to `O=c1oc2c(CN3CCCCC3)c(O)ccc2c2c1CCCCC2`, the inhibition was 42.2% (active).

With `O=C(Nc1ccccc1N1CCOCC1)c1cccnc1`, the inhibition was -1.63%.

Turning to `COc1ccc(NS(=O)(=O)c2cc(NC(=O)c3ccccc3F)ccc2N2CCCC2)cc1`, the inhibition was 3.17%.

As for `CCc1cc2c(=O)c(-c3nc4ccccc4n3C)c(C)oc2c(CN(CC)CC)c1O`, the inhibition was 6.03%.

Consider `O=C(Nc1nc2c(Br)cc(Br)cc2c(=O)s1)c1ccco1`, for which the inhibition was 3.61%.

Regarding `CCCn1c2c(c(O)c(C(=O)Nc3ncccc3C)c1=O)CCCC2`, the inhibition was 5.08%.

As to `O=C(Cc1ccc(S(=O)(=O)N2CCOCC2)s1)NCC1CCCCC1`, the inhibition was 3.48%.

`COc1ccccc1CNC(=O)C(Cc1c[nH]c2ccccc12)NC(=O)OCc1ccccc1` (stereo not given): the inhibition is 2.3%.

As to `Cc1cc(C)nc(N/N=C/c2ccccc2OCc2ccc(Br)cc2)n1`, the inhibition is 1.44%.

On to `CCOC(=O)c1c(C)[nH]c(C(=O)Nc2ccc(C)c(Cl)c2)c1C`, for which the inhibition was -6.14%.

As to `COc1ccccc1N1CCN(C(c2ccc(N(C)C)cc2)c2nnnn2CCc2ccccc2)CC1` (stereo not given), the inhibition is -7.04%.

Regarding `CCn1c(CNC(=O)c2cccs2)nnc1SCC(=O)Nc1ccc(Cl)cc1`, the inhibition was 4.83%.

Turning to `CCOC(=O)N1CCN(c2cc(=O)n(-c3ccccc3Cl)c(=O)[nH]2)CC1`, the inhibition was -0.91%.

As for `O=C(CSc1nnc(-c2ccccn2)n1Cc1ccccc1)N1CCOCC1`, the inhibition is 2.23%.

For `CC(NC(=O)c1cc(-c2ccc3c(c2)OCO3)nc2ccccc12)C(C)(C)C` (stereo not given), the inhibition is 3.57%.

On to `N#Cc1c(N)sc(=S)c2c1CCCC2`, for which the inhibition is 9.2%.

For the compound `COc1ccc(C(=O)Nc2cccc(OC)c2)cc1`, the inhibition is 1.64%.

Take `CCC1CCCCN1C(=O)CCc1nnc(C2CCCCC2)o1` (stereo not given): the inhibition was 0.86%.
